By AC50 is commonly meant the concentration at which the activity in the assay is half-maximal.

Results filed as inconclusive are left out. Activity calls are given as the source filed them. How the source made its calls: active means hit-call score of the fitted dose curve at least 0.9, where 1 is the maximum; inconclusive means response in the unintended direction; inactive means score below 0.9.

40 compounds from PubChem BioAssay (EPA / NIEHS) can be followed below.

The test can be described thus: Tanguay_ZF_120hpf_PFIN_legacy: (Legacy) Oregon State University Tanguay Lab 120 Hour Post-fertilization zebrafish Assay for Pectoral Fin Malformation (AID 2283648).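 Further: each larva judged yes or no for fin defect by brightfield with dead larvae skipped.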 As to the method:
Tanguay_ZF_120hpf_legacy is a whole embryo, multiplexed endpoint assay using zebrafish larvae exposed for 120 hours post fertilization on a 96-well plate.Tanguay_ZF_120hpf_PFIN_legacy is one of one assay component(s) measured or calculated from the Tanguay_ZF_120hpf_legacy assay. It is designed to make measurements of zebrafish development as detected with brightfield microscopy of developing zebrafish embryos.Data from the assay component Tanguay_ZF_120hpf_PFIN_legacy was analyzed into 1 assay endpoints. This assay endpoint, Tanguay_ZF_120hpf_PFIN_legacy, was analyzed in the positive analysis fitting direction relative to DMSO as the negative control and baseline of activity. Using a type of morphology reporter, gain-of-signal activity can be used to understand changes in developmentals as they relate to the whole embryo. To generalize the intended target to other relatable targets, this assay endpoint is annotated to the zebrafish development intended target family, where the subfamily is pectoral fin morphogenesis.
Zebrafish husbandry: Tropical 5D wild-type adult zebrafish were housed in at an approximate density of 1000 per 100 gallon tank at the Sinnhuber Aquatic Research Laboratory, Oregon State University, Corvallis, OR. Each tank was kept at standard laboratory conditions of 28C on a 14-h light/10-h dark photoperiod in fish water consisting of reverse osmosis water supplemented with a commercially available salt (Instant Ocean). Spawning funnels were placed into the tanks the night prior, and embryos were collected and staged. To increase bioavailability, the chorion was enzymatically removed using pronase (63.6mg/ml, >/= 3.5U/mg, Sigma-Aldrich: P5147) at 4 hours post fertilization (hpf) using a custom automated dechorionator.Chemical exposures: Six hpf dechorionated embryos were placed 1 embryo per well in a 96-well plate prefilled with 90 ul of EM using automated embryo placement systems (AEPS). Ten microliters of each row of dilution plate 2 was added to 2 exposure plates. The final DMSO concentration used was 0.64% (vol/vol). Thirty-two embryos were also exposed to 5uM trimethyltin chloride (positive control). Plates were sealed to prevent evaporation and foil covered to reduce light exposure and kept in a 28C incubator. Embryos were statically exposed until 120 hpf. At 24 hpf, embryos were assessed for photomotor response using a custom photomotor response analysis tool (PRAT) and for developmental toxicity endpoints (MO24: mortality at 24 hpf, DP: developmental progression, SM: spontaneous movement, and NC: notochord distortion). At 120 hpf, locomotor activity was measured using Viewpoint Zebralab and assessed for 18 endpoints. Zebrafish acquisition and analysis program (ZAAP), a custom program designed to inventory, acquire, and manage zebrafish data, was used to collect developmental endpoints as either present or absent (i.e., binary responses were recorded). If mortality occurred for an embryo (at either 24 or 120 hpf), the non-mortality endpoints were not measured.
Turning to `CCCCCCCCO`, the call was inactive. The same measure, in the same setting: the result for `O=c1[nH]c2ccc(S(=O)CCN3CCC(Cc4ccc(F)cc4)CC3)cc2o1` (stereo not given) reads “inactive”; that for `CC[C@H](C)C(=O)O[C@H]1C[C@@H](C)C=C2C=C[C@H](C)[C@H](CC[C@@H]3C[C@@H](O)CC(=O)O3)[C@H]21`, “inactive”. The same measure, in the same setting: the entry for `Cn1c(=O)cc(Oc2ccc(F)cc2F)c2cnc(NCC(C)(C)O)nc21` is “inactive”; for `COC(=O)c1ccccc1O` it is “inactive”. Still for that read-out and setting: the entry for `Cc1ccc(S(=O)(=O)O)cc1C` is “inactive”; for `CNS(=O)(=O)c1cc(C(=O)N2CCC(CCN3C4CCC3CC(n3c(C)nc5ccccc53)C4)(c3cccc(F)c3)CC2)c(Cl)cc1F` (stereo not given) it is “inactive”; for `CCNc1ccccc1` it is “inactive”. Consider `O=C1CCC(N2C(=O)c3ccccc3C2=O)C(=O)N1` (stereo not given), for which the compound was called inactive. The same measure, in the same setting: the entry for `Fc1ccccc1[C@@H](F)COC1CCC(Nc2ncnc3[nH]ncc23)CC1` (stereo not given in full) is “inactive”; for `C[C@](N)(Cc1ccc(O)c(O)c1)C(=O)O` it is “inactive”. For `O=P(OC(CCl)CCl)(OC(CCl)CCl)OC(CCl)CCl`, the AC50 is 40.3 µM (active). Regarding `CCCCC(CC)COC(=O)CCCCCCCCC(=O)OCC(CC)CCCC` (stereo not given), the compound was called inactive. The same measure, in the same setting: the result for `CC1=CC(=O)CC(C)(C)C1` reads “inactive”; that for `Nc1cccc(N)c1`, “inactive”. Take `CC(C)CCCCCCOC(=O)c1ccc(C(=O)OCCCCCCC(C)C)c(C(=O)OCCCCCCC(C)C)c1`: the compound was classed as inactive. Still for that read-out and setting: the result for `Cc1ccc(N)cc1O` reads “inactive”; that for `CCCC(=O)OCC`, “inactive”; that for `CCOc1cccc(-n2cc(C(=O)N3CCN(c4cc(C(=O)O)c5ccccc5c4)CC3)nc2-c2ccc(C)cc2)c1`, “inactive”.

On to `CC/C(=C\C(=N/O)C(N)=O)C(C)[N+](=O)[O-]` (stereo not given), for which the outcome was inactive.

`O=C(O)CC(O)C(=O)O` (stereo not given): the call was inactive. On the same count and under the same terms, the entry for `CC(=O)c1ccc2c(c1)[C@H](NC(=O)c1ccc(F)cc1)[C@@H](O)C(C)(C)O2` is “inactive”. As to `COc1ccc(-n2nc(C(F)F)cc2-c2ccc(S(C)=O)cc2)cc1` (stereo not given), the AC50 is 48.1 µM (active). As for `COc1ccc(/C=C/S(=O)(=O)NC(=O)c2ccc(C)cc2Cl)cc1`, the result was inactive. The same measure, in the same setting: the entry for `CCOC(=O)CC(CC(=O)OCC)(OC(C)=O)C(=O)OCC` is “inactive”. Same read-out and setting: the result for `CC1(C)C(=O)N(Br)C(=O)N1Br` reads “inactive”. `COCCOc1cc2cc(C(=O)NC3CCN(C(C)C)CC3)n(CC(=O)Nc3ccc(Cl)cn3)c2cn1`: the compound was classed as inactive. Same read-out and setting: the entry for `COC(=O)CC(=O)OC` is “inactive”.

Take `CC[C@H]1OC(=O)[C@H](C)[C@@H](O[C@H]2C[C@@](C)(OC)[C@@H](O)[C@H](C)O2)[C@H](C)[C@@H](O[C@@H]2O[C@H](C)C[C@H](N(C)C)[C@H]2O)[C@](C)(O)C[C@@H](C)C(=O)[C@H](C)[C@@H](O)[C@]1(C)O`: the compound was called inactive. Still for that read-out and setting: the result for `CC(C)=CCC/C(C)=C\CO` reads “inactive”; that for `CCCN(C1CCN(C(=O)C2CCNCC2)CC1)[C@@H]1CCc2ccc(OC)cc2C1`, “inactive”; that for `CC(C)CCCCCCCOC(=O)CCCCC(=O)OCCCCCCCC(C)C`, “inactive”. The same measure, in the same setting: the entry for `C1N2CN3CN1CN(C2)C3` is “inactive”; for `Cc1[nH]cnc1C[C@H]1CCc2c(C)c3ccccc3n2C1=O` it is “inactive”. The same measure, in the same setting: the entry for `CCn1nc(Cc2ccccc2)cc1C1CCN(C[C@H]2C[C@H](N(C)[C@@H](C(=O)O)C(C)C)C[C@@H]2c2cccc(F)c2)CC1` is “inactive”; for `O=C(O)c1cccc(N(Cc2cccnc2)c2ccc(OC(F)F)c(OC(F)F)c2)c1` it is “inactive”.

Take `CNCc1ccc(NC(=O)c2c[nH]c3c2C(=O)CCC3)cc1`: the compound was classed as inactive. Still for that read-out and setting: the entry for `CCOC(=O)COc1ccc2c(c1)CC(NCC(O)c1cccc(Cl)c1)CC2` (stereo not given) is “inactive”. The same measure, in the same setting: the result for `O=C(O)c1cc(N=Nc2ccc(S(=O)(=O)Nc3ccccn3)cc2)ccc1O` reads “inactive”. As for `CCCCCCCCCCCCCCCO`, the compound was classed as inactive.
